From PubChem BioAssay AID651664 (NMMLSC, 2012) come the findings set out here.

Each structure is given as a SMILES string. Fewer than 10 of roughly 1,800 compounds were called active.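 How the source made its calls: active means inhibition of granule release above a set limit; inactive means the rest.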 A selection follows.

A short description of this assay: LAMP-1 surface externalization blockers in TALL-104 cells – cell-based, flow cytometry, validation set (AID 651664). The conditions noted are these: TALL-104 LAMP-1 externalization, at 15.2 µM, active compounds read high, stimulated with thapsigargin and PMA. For orientation: In flow cytometry, cells or beads pass a laser one at a time.
With `COP(C)(=O)c1c(C)nn(-c2ccccc2)c1C` (configuration not stated), the inhibition (commonly the change of the read-out against control, counted positive when it falls) was -2.1% (inactive). Then `CCCCN(CCCC)C(=S)N/N=C/c1c(C)[nH]n(-c2ccccc2)c1=O`, with -0.4% (inactive).

With `C=C(C)CN1C(=O)C(O)(CC(=O)c2ccc3c(c2)OCCO3)c2ccccc21` (configuration not stated), the inhibition was 1.5% (inactive). Then `Cc1noc(NS(=O)(=O)c2ccc(NC(=O)Nc3ccc(Cl)c(Cl)c3)cc2)c1C`, with 0% (inactive). Then `O=C(NCC1CCCO1)/C(=C\c1ccco1)NC(=O)c1ccccc1` (configuration not stated), with -2.2% (inactive); and `CC(=O)N1CCN(S(=O)(=O)c2cccc(C(=O)NC3CCCc4ccccc43)c2)CC1` (configuration not stated), with 0% (inactive); and `CN=C(NC)SC1CC(=O)N(c2ccccc2)C1=O` (configuration not stated), with 3.9% (inactive).

On to `Cc1nn2c(N)c(C#N)cnc2c1-c1ccc(Cl)cc1`, for which the inhibition was 2.5% (inactive). `CC(=O)c1ccc(NC(=O)Nc2ccc(NS(=O)(=O)c3ccc(C)cc3)cc2)cc1`: the inhibition was -2.9% (inactive). For the molecule `OCCSc1ncnc2c1oc1ccccc12`, the inhibition is -1.3% (inactive). As for `O=C(O)c1c[nH]c(=S)n1-c1ccc(F)cc1`, the inhibition was 1.2% (inactive). To `C=CCn1c(-c2ccco2)n[nH]c1=S` belongs -0.5% (inactive); to `Cn1c(CN2CCCC2)nc2cc(NS(=O)(=O)c3ccc(Cl)cc3)ccc21`, -3.8% (inactive); to `COc1ccc(/C(O)=C2/C(=O)C(=O)N(CCCN(C)C)C2c2ccc(Cl)cc2)cc1OC` (configuration not stated), 6.2% (inactive). In the case of `O=C(Cn1cnc2ccccc2c1=O)c1ccc2ccccc2c1`, the inhibition is 0% (inactive). To `COCCN1CN(S(=O)(=O)c2ccc(Cl)cc2)c2nc3ccccc3nc21` belongs -1.9% (inactive); to `COc1ccc(C(C)=O)cc1CN1C(=O)NC2(CCCCC2)C1=O`, -0.4% (inactive).

With `COC(=O)C1CCN(c2cc(=O)n(C3CCCCC3)c(=O)[nH]2)CC1`, the inhibition is 5.6% (inactive). Then `N#Cc1ccc(C(=O)Nc2ccc(S(=O)(=O)NC3=NCCCCC3)cc2)cc1`, with 4.4% (inactive); and `COc1ccc(C)cc1-n1nnnc1SCc1cn2ccsc2n1`, with -3.3% (inactive). Regarding `FC(F)(F)c1cccc(NC(=S)N2CCN(c3cccc(C(F)(F)F)c3)CC2)c1`, the inhibition was -4.7% (inactive). `CCOC(=O)c1[nH]c(C)c(/C(O)=C2\C(=O)C(=O)N(CCN(C)C)C2c2ccncc2)c1C` (configuration not stated): the inhibition is 4% (inactive). To `COc1ccc(N=C2S/C(=C\c3ccc(C)s3)C(=O)N2CC(C)C)cc1` belongs -0.3% (inactive); to `CCC(C)(C)NC(=O)C(c1ccco1)N(C(=O)Cn1nnc2ccccc21)c1ccc2c(c1)OCO2` (configuration not stated), -0.1% (inactive); to `Nc1nc(CSc2nc3ccccc3s2)nc(N2CCCCC2)n1`, 3.2% (inactive). For the molecule `CCC(C)NC(=O)CSc1nnc(-c2cc(-c3cccs3)nc3ccccc23)o1` (configuration not stated), the inhibition was -1.3% (inactive). To `CC(=O)N1CCc2cc(NS(=O)(=O)c3cccs3)ccc21` belongs -1.2% (inactive); to `Fc1ccc(C2=Nn3c(Cc4ccccc4F)nnc3SC2)cc1`, 1.3% (inactive); to `Cc1nc2cc(S(=O)(=O)N3CCC(C(=O)O)CC3)ccc2n1C1CCCC1`, -3.7% (inactive).

Regarding `COc1ccc(NC(=O)c2cccc(S(=O)(=O)N3CCOCC3)c2)cn1`, the inhibition was 1.5% (inactive).

Consider `CCOc1ccccc1N1CC(C(=O)Nc2nccs2)CC1=O` (configuration not stated), for which the inhibition was -1.1% (inactive). Then `Clc1ccccc1C1SCC2Nc3ccccc3CN21` (configuration not stated), with 0.1% (inactive).

Turning to `CC(C)(C)NC(=O)Cc1ccc(S(=O)(=O)N2CCCC2)s1`, the inhibition was -1.8% (inactive). To `COC(=O)CN1C(=O)CSc2ncccc21` belongs 0.6% (inactive); to `NC(=S)N/N=C/c1ccc(-c2cccc([N+](=O)[O-])c2)o1`, 1.9% (inactive). To `COc1ccc2c(c1OC)C(=O)N(c1cccc(C)c1)C2=O` belongs 1.1% (inactive); to `O=c1[nH]n(-c2ncnc3c2cnn3-c2ccccc2)c(=O)c2ccccc12`, -0.6% (inactive); to `CCOC(=O)c1c(NC(=O)Cc2cccs2)sc(C(=O)N2CCCCC2)c1C`, -4.7% (inactive). For `N/C(=N\OC(=O)c1cccc(Br)c1)c1ccc(Br)cc1`, the inhibition is 57.6% (active). Then `CC1=CC=CN2CC(O)CN=C12` (configuration not stated), with 1% (inactive). To `C=CCn1c(-c2cccs2)nc2nc3ccccc3nc21` belongs -2.3% (inactive); to `O=C(Nc1cc(C(F)(F)F)ccc1N1CCOCC1)c1cccnc1Cl`, -2.8% (inactive); to `COc1ccc(N/N=C(/N=Nc2nc(C)cc(=O)[nH]2)c2ccccc2)cc1`, 3.7% (inactive).

In the case of `Cc1ccccc1C1CC(c2ccccc2OC(F)F)Nc2ncnn21` (configuration not stated), the inhibition was -2.3% (inactive). Then `COc1cc(OC)cc(C(=O)Nc2nc3ccccc3[nH]2)c1`, with -1% (inactive). To `Nc1c(C(=O)NCC2CCCO2)sc(=S)n1-c1ccccc1` (configuration not stated) belongs 0.7% (inactive); to `O=C(O)CCCCCNC(=O)Nc1ccc2c(c1)OCCO2`, -3.4% (inactive); to `CCc1nn(-c2ccccc2)c2c1-c1cc(OC)c(OC)cc1C1(N2)C(=O)Nc2ccccc21` (configuration not stated), -0.7% (inactive). As for `O=c1[nH]c(CO)nc2c1oc1ccccc12`, the inhibition was -3.5% (inactive). Then `O=C(COC(=O)c1ccccc1)NCc1ccco1`, with -0.5% (inactive); and `C1=C(c2ccccc2)Nc2nnnn2C1c1cccs1` (configuration not stated), with 0.7% (inactive). Then `COc1ccccc1NC(=O)CC1COc2ccccc2O1` (configuration not stated), with -0.3% (inactive). On to `CCc1ccc2c(c1)c(N=NC1=NC(=O)CS1)c(O)n2CC`, for which the inhibition is -0.4% (inactive). Then `COC(=O)c1ccc(CN2CCN(Cc3ccc(C(=O)OC)o3)CC2)o1`, with 2.2% (inactive); and `Cc1nnc(N(CCC#N)CCC#N)s1`, with 0% (inactive); and `CCOc1ccc(CN(CCO)CCO)cc1[N+](=O)[O-]`, with -2.2% (inactive). To `COC(=O)CN1C(=O)C(O)(CC(=O)c2ccc(C)o2)c2ccccc21` (configuration not stated) belongs -1.9% (inactive); to `CC1(C)Cc2c(C#N)c(SCc3ccccc3)nc(N3CCOCC3)c2CO1`, 1.1% (inactive).

For `CCc1ccc(Nc2ncccc2C#N)cc1`, the inhibition is 1.1% (inactive). Then `Cn1c(-c2ccccc2Br)n[nH]c1=S`, with 89.2% (active). Consider `Cc1ccc(C(=O)Cn2cnc3ccccc3c2=O)cc1C`, for which the inhibition was 6.9% (inactive). For `COC(=O)CSc1ncnc2c1cnn2Cc1ccccc1`, the inhibition is -0.5% (inactive). Then `O=C1c2ccccc2-c2c1nc1c([n+]2[O-])CCCC1`, with -5.1% (inactive); and `COc1ccc(CN2CCOCC2)cc1`, with 1.5% (inactive).

Regarding `Cc1ccc(S(=O)(=O)N2CCOCC2)cc1C(=O)OCC(=O)N1CCc2ccccc2C1`, the inhibition is -0.4% (inactive). Then `Cc1ccc(NC(=O)/C(=C\C=C\c2ccccc2)NC(=O)c2ccccc2)cc1`, with -0.3% (inactive). Then `O=C1CCC(=O)N1c1nc2nc(-c3ccccc3)cc(=O)n2[nH]1`, with -1.6% (inactive); and `O=S(=O)(CCc1nc2ccccc2o1)c1ccc(Cl)c(Cl)c1`, with -2.2% (inactive); and `Fc1cc2nc(-c3ccncc3)[nH]c2cc1F`, with -0.1% (inactive). Then `CCOC(=O)c1ccc(N2C(=O)CC(Sc3nnc(C)s3)C2=O)cc1` (configuration not stated), with -0.5% (inactive); and `CC(C)(C)NC(=O)C1Cc2ccccc2CN1C(=O)Nc1cccc(Cl)c1` (configuration not stated), with 3.6% (inactive). For the molecule `CCS(=O)(=O)N1CCCC(C(=O)NC2CCCCC2C)C1` (configuration not stated), the inhibition is 0.3% (inactive). To `O=C(CSc1ncnc2c1cnn2Cc1ccccc1)Nc1ccc2c(c1)OCCO2` belongs 0.3% (inactive). Then `O=C(/C=C/Nc1cccc(C(F)(F)F)c1)c1ccc(Oc2ncccn2)cc1`, with -1% (inactive). To `Cc1occc1C(=O)Nc1ccc2ccccc2c1` belongs 0.2% (inactive). On to `NC(=O)NC(=O)CSc1nc(-c2ccccc2)c(-c2ccccc2)n1CC1CCCO1` (configuration not stated), for which the inhibition is 3.8% (inactive).

Consider `CCn1c(-c2ccccc2)c[nH]c1=S`, for which the inhibition was -1.3% (inactive). To `O=C1c2ccccc2C(=O)N1SC1CCCCC1` belongs -1.8% (inactive). On to `Cc1ccc(C(=O)NC(=S)Nc2ccc(-c3cc4ccccc4oc3=O)cc2)c(C)c1`, for which the inhibition is -0.7% (inactive). To `CC1(C)Cc2c(sc3ncn4nc(-c5ccco5)nc4c23)CO1` belongs -1.3% (inactive); to `COc1ccccc1N(C(=O)c1ccco1)C(C(=O)NC1CCCC1)c1cccnc1` (configuration not stated), -0.8% (inactive). As to `CC1CCCN(C(=O)C2CCN(CC3CC=CCC3)CC2)C1` (configuration not stated), the inhibition is -1.1% (inactive). Then `COc1cccc2cc(C(=O)Nc3cccc(C)n3)c(=O)oc12`, with 4.9% (inactive). Turning to `CCC(C)NC(=O)Cn1cccc1C(=O)c1ccccc1` (configuration not stated), the inhibition is -0.2% (inactive). To `COC(=O)c1ccc(N2C(=O)CC(N(C)CCc3ccc(OC)c(OC)c3)C2=O)cc1` (configuration not stated) belongs 66% (active); to `CCCn1c2c(c(O)c(C(=O)Nc3ccccc3)c1=O)CCCC2`, 1.8% (inactive). To `O=C(/C=C/c1ccc([N+](=O)[O-])cc1)NCC1CCCO1` (configuration not stated) belongs -0.8% (inactive). As for `CC(C(=O)O)N1C(=O)CSc2ncccc21` (configuration not stated), the inhibition is 2.4% (inactive). Then `O=C(Nc1ccccc1)N1CCN(c2ccccn2)CC1`, with -1.4% (inactive); and `Cc1nc(NCc2ccco2)c2oc3ccccc3c2n1`, with -2.5% (inactive); and `O=C1CCCCC1C(Nc1ccc(Cl)cc1)c1ccccc1` (configuration not stated), with 1.3% (inactive). To `Cc1cccc(CC(Cc2nc3ccccc3[nH]2)c2nc3ccccc3[nH]2)c1` (configuration not stated) belongs 94.4% (active); to `Cc1ccc(S(=O)(=O)N2CCN(C(=O)c3cc4c(C)nn(-c5ccccc5C)c4s3)CC2)cc1`, -1.8% (inactive); to `Clc1ccc(-c2nnnn2-c2ccc(Cl)c(Cl)c2)cc1Cl`, -0.4% (inactive). Then `COC(=O)c1ccc(N2C(=O)CC(SCCN)C2=O)cc1` (configuration not stated), with -1.8% (inactive).

In the case of `O=C(c1ccc(F)cc1)c1ccc(N2CCCC2)cc1`, the inhibition is -4.5% (inactive). To `CCOc1cc(/C=N/n2cnnc2)cc(Br)c1O` belongs -0.7% (inactive).
